This is a sample that favours compounds with a hit; in the whole collection about 3% have one here.
PMP22 txn = PMP22 gene transcription modulation | S16 Pmp22-F2sN Schwann cells, FLuc/NLuc coincidence luminescence, 24 h | Potency, µM (highest dose often 57.5 µM), most hits filed as inhibitors | 43,000 compounds, 2% hits; active means clear falling dose curves in both reporters; inconclusive means both reporters move, but less clearly or upward; inactive means either reporter flat; the % is the NLuc reporter signal
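Luminescent read-out of sequential FLuc and NLuc signals from a reporter embedded in the Pmp22 3' UTR of S16 Schwann cells, taken after 24 h compound exposure at 37C; compounds reducing both signals score as inhibitors of expression.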
SKOV3 invasion = blocks SKOV3ip1 adhesion and invasion in omental model | SKOV3ip1-GFP adhesion/invasion on 3D omental model, fluorescence | Potency, µM (series often up to 45.8 µM), most hits filed as inhibitors | 46,000 compounds, 0.1% hits; further: nearly all actives have a fitted effect of over 65% in size
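A 3D layer of primary human omental fibroblasts, mesothelial cells, fibronectin and collagen I, grown 48 hr, received SKOV3ip1-GFP cells in serum-free medium plus compounds at 0.36-46 umol/L. After 2 hr RT and 16 hr 37 C, fixed adherent GFP cells were counted; normalized to DMSO and tomatine.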
p53null 32C tox = kills p53 null cells at the permissive temperature; H1299-neo p53 null cells, ATP luminescence, 24 h, 32C; Potency, µM (series often up to 46.1 µM), actives largely listed as cytotoxic; 55,000 compounds, 0.62% hits; further: nearly all actives have a fitted effect of over 55% in size
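Luminescent ATP readout gave cell viability of p53-null H1299-neo cells after a 24 h compound exposure at the permissive 32C. Titrations ran up to 46 uM, and AC50s were fitted with the standard Hill equation.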
S16 viability = cytotoxicity in S16 Pmp22-F2sN Schwann cells; Potency, µM (titrated, usually from 57.5 µM), hits mostly cytotoxic; S16 Pmp22-F2sN Schwann cells viability, CellTiter-Glo, 24 h; 43,000 compounds, 0.48% hits; further: nearly all actives have a fitted effect of over 65% in size
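Viability was measured by CellTiter-Glo luminescence (15 min, room temperature). This followed 24 h at 37 °C of compound exposure (23 nL pin transfer) in S16 Pmp22-F2sN Schwann cells, 500-1,000 per well.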
pS6 MEF inh = reduces mTORC1 signaling in Tsc2 and p53 null MEF cells. Tsc2-/- p53-/- MEF, phospho-rpS6 immunofluorescence/PI, 24 h. Potency, µM (series often up to 38.3 µM), usual class: inhibitors. 44,000 compounds, 0.78% hits. AID 493208; further: nearly all actives have a fitted effect of over 50% in size
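Readout is phospho-S6 Alexa 488 signal normalized to PI per well, reported as % active cells with thresholds set from rapamycin (7.5 nM) and DMSO controls. Cells: Tsc2-/-, p53-/- MEFs, 24 hrs compound at 37 C; PI cell number serves as viability.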
p53null 39C kill = p53 null cell cytotoxicity, nonpermissive temperature | H1299 p53-null (neo) cells, 39C, ATPlite viability, 24 h | Potency, µM (top dose mostly 46.1 µM), usual class: cytotoxic | 55,000 compounds, 0.97% hits; further: nearly all actives have a fitted effect of over 50% in size
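Following overnight plating at 37C (600 cells/well), H1299-neo or H1299-p53A138V cells are dosed up to 46 uM. Incubation lasts 24 hr at 39C before ATP detection.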
NLuc saturating = inhibits NanoLuc at saturating substrate, PMP22 counter-screen | shares compounds with PMP22 txn | Secreted NLuc enzyme (filtered S16 cell medium), Nano-Glo luminescence | Potency, µM (titrated, usually from 57.5 µM), hits mostly inhibitors | 690 compounds, 4% hits | AID 1508638
NLuc Km counter = counter-screen for PMP22 expression modulators: NanoLuc inhibition at Km; shares compounds with PMP22 txn; secreted NLuc enzyme, coelenterazine luminescence, Km conditions; Potency, µM (doses to about 57.5 µM), hits mostly inhibitors; 690 compounds, 5% hits; AID 1508639
FLuc ctr PMP22 = inhibits firefly luciferase, PMP22 counter-screen; 690 tested, under 10 active; AID 1508640; shares compounds with PMP22 txn; purified P. pyralis FLuc, luminescence, 10 min; Potency, µM (series often up to 57.5 µM), actives largely listed as inhibitors
Target sequence (P08659 whole entry, looked up): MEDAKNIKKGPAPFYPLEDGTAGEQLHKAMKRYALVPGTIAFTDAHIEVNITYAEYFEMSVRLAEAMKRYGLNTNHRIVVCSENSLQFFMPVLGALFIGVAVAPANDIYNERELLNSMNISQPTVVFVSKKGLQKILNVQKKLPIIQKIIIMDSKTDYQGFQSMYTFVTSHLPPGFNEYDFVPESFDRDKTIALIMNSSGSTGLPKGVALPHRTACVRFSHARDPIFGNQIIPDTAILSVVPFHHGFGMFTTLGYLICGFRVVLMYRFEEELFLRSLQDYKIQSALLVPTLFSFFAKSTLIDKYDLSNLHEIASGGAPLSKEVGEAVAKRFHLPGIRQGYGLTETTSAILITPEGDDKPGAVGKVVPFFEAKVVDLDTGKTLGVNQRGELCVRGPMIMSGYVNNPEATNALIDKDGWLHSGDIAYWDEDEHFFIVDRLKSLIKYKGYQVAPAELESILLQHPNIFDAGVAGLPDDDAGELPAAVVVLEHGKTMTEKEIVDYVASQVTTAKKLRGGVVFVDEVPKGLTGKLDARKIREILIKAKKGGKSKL
S16 viab conf = confirmation of cytotoxicity in S16 Pmp22-F2sN Schwann cells (luciferase reporters placed in the Pmp22 gene) | shares compounds with PMP22 txn | S16 Schwann cells viability, CellTiter-Glo ATP luminescence, 24 h | Potency, µM (doses to about 57.5 µM), hits mostly cytotoxic | 690 compounds, 7% hits | AID 1508641
PMP22 txn conf = confirmation of modulators of PMP22 gene transcription in S16 cells | Potency, µM (doses to about 57.5 µM), usual class: inhibitors | S16 Schwann cells Pmp22-F2sN, dual luciferase, 24 h | 690 compounds, 22% hits | shares compounds with PMP22 txn | AID 1508646; active means clear falling dose curves in both reporters; inconclusive means both reporters move, but less clearly or upward; inactive means either reporter flat; the % is the FLuc reporter signal
PMP22 prot conf = rat PMP22 protein level modulation, confirmatory; shares compounds with PMP22 txn; AID 1508647; S16 Schwann cells Pmp22-HiBiT, luminescence, 48 h; Potency, µM (doses to about 27.9 µM), most hits filed as inhibitors; 95 tested, under 10 active
Target sequence (P25094 whole entry, looked up): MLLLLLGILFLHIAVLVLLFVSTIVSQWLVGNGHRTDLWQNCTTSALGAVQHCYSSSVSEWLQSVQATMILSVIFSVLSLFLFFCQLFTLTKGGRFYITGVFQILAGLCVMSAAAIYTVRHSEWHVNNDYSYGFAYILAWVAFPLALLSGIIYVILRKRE
Numbers stand for hits; n = inactive; u = inconclusive; x = no result given. Unless noted, the call rests on the fitted dose curve; in most records, active means well fitted curve in the direction sought with a large enough effect; inconclusive means small, poorly fitted or top-dose-only effect, or another doubt; inactive means no such curve, though single readings can be large; an effect the other way counts as inactive or inconclusive.

SMILES	PMP22 txn	SKOV3 invasion	p53null 32C tox	S16 viability	pS6 MEF inh	p53null 39C kill	NLuc saturating	NLuc Km counter	FLuc ctr PMP22	S16 viab conf	PMP22 txn conf	PMP22 prot conf
O=C(CSCc1cc(=O)c2ccccc2[nH]1)Nc1cccc(C(F)(F)F)c1	n	n	n	n	n	n	x	x	x	x	x	x
Cc1cc(C)cc(NC(=O)Cn2c(=O)oc3cc(S(=O)(=O)N4CCCC4)ccc32)c1	n	n	n	n	n	n	x	x	x	x	x	x
COC(=O)c1cc2occc2n1Cc1cccc(C)c1	u	n	n	n	n	n	n	u	n	n	n	x
O=C(CSc1nnc(-c2ccccc2Cl)o1)Nc1ccc2c(c1)OCCO2	x	x	n	x	x	n	x	x	x	x	x	x
COc1cccc(N2CCN(C(=O)c3ccc(CS(=O)c4cccc(Cl)c4)o3)CC2)c1 (stereo not given)	5.04µM	n	n	n	u	n	u	u	n	n	u	x
CCCCCS(=O)(=O)c1oc(-c2cccs2)nc1S(=O)(=O)c1ccc(C)cc1	13.4µM	u	n	u	n	n	n	n	n	u	17.2µM	n
Cc1cc(C)cc(Nc2cc(C(=O)NCCCN(C)C3CCCCC3)c3ccccc3n2)c1	8.9µM	n	u	u	4.1µM	13µM	n	n	u	17µM	15µM	x
CSc1n[nH]c(NCc2ccc(Cl)cc2)n1	x	x	n	x	x	n	x	x	x	x	x	x
CCn1cc(C(=O)NC(C)c2ccccc2)c(=O)c2cc(S(=O)(=O)N3CCc4ccccc4C3)ccc21 (stereo not given)	u	n	n	n	n	n	x	x	x	x	x	x
O=C(Cn1c(-c2cccs2)cc2cc(F)ccc21)NCCCN1CCN(c2ccccc2F)CC1	u	n	n	u	u	n	x	x	x	x	x	u
CCNC(=O)Nc1ccc(Oc2ncnc(N)c2C=NOC)cc1Cl	x	n	x	x	x	x	x	x	x	x	x	x
O=C(Nc1nc2ccc(F)cc2s1)c1nc(S(=O)(=O)Cc2ccccc2F)ncc1Cl	9.5µM	u	u	u	u	u	n	u	n	u	13µM	x
CCOCCCn1c(=N)c(C(=O)NCC2CCCO2)cc2c(=O)n3cccc(C)c3nc21 (stereo not given)	16µM	n	n	n	n	n	n	n	n	n	u	x
CCN1CCOC(=O)C1CC(=O)Nc1ccccc1C(F)(F)F (stereo not given)	u	n	x	n	u	x	x	x	x	x	x	x
CCN1CCC(N(Cc2ccc3c(c2)OCO3)C(=O)Nc2cc(F)ccc2F)CC1	n	n	n	n	n	n	x	x	x	x	x	x
CCCCCCOc1ccc(/C=C/C(=O)Nc2sc3c(c2C(=O)OC)CCC3)cc1OC	6.96µM	u	n	u	n	n	n	n	n	n	n	x
Cc1ccc(-c2ncn(-c3ccc(Nc4nccc(-c5cccc(N6CCOCC6)c5)n4)cc3)n2)cn1	x	n	x	x	x	x	x	x	x	x	x	x
CC1=C(CC(=O)O)c2cc(F)ccc2C1=Cc1ccc(S(C)=O)cc1 (stereo not given)	x	n	x	x	x	x	x	x	x	x	x	x
CNC(=O)C1CCN(Cc2cc3ccccc3n2Cc2ccccc2C)CC1	u	n	n	n	n	n	x	x	x	x	x	x
Cc1cc(S(=O)(=O)Nc2ccc(O)c(Sc3nc4ccccc4s3)c2)ccc1Cl	u	n	n	u	n	n	x	x	x	x	x	x
Cc1cc(C)cc(NC(=O)c2ccc3oc(=O)c(S(=O)(=O)c4ccc(F)cc4)cc3c2)c1	11.2µM	n	n	n	n	n	n	n	n	n	n	x
O=S(=O)(NCCc1csc2nc(-c3ccc(Cl)cc3)nn12)c1ccc(Oc2ccccc2)cc1	13µM	n	n	n	n	n	n	n	n	n	u	x
CCOc1ccc(C2=CC(c3cccc(Br)c3)n3c(nc4ccccc43)N2)cc1Cl (stereo not given)	u	n	n	n	n	n	x	x	x	x	x	x
O=C(Cn1c(-c2cccs2)cc2ccccc21)NCCCN1CCN(c2ccc(F)cc2)CC1	10µM	n	n	n	u	n	n	n	n	u	u	u
COc1ccc(Cl)cc1NC(=O)Cn1c(=O)n(-c2ccc(C)cc2)c(=O)c2ccc(C(=O)NCc3ccccc3Cl)cc21	10µM	n	n	n	n	u	n	n	n	30.6µM	11.1µM	x
CCc1ccc(CNC(=O)c2nn(-c3ccc(C)cc3)c(=O)c3c2c2ccccc2n3C)cc1	2.8µM	n	n	n	n	n	n	n	n	u	u	x
CCC(C)n1c(=N)c(C(=O)NC2CCCC2)cc2c(=O)n3ccccc3nc21 (stereo not given)	9.5µM	n	n	n	n	n	n	n	n	u	n	x

Assay outcomes deposited in PubChem by National Center for Advancing Translational Sciences (NCATS).
